Experiments:
[1] = target: Protein kinase C alpha type (Homo sapiens) (UniProt P17252); conditions: at 1 µM
[2] = target: Protein kinase C alpha type (Homo sapiens) (UniProt P17252); conditions: at 10 µM
[3] = target: Protein kinase C beta type (Homo sapiens) (UniProt P05771); conditions: at 1 µM
[4] = target: Protein kinase C beta type (Homo sapiens) (UniProt P05771); conditions: at 1 µM; remark: listed apart in the source
[5] = target: Protein kinase C beta type (Homo sapiens) (UniProt P05771); conditions: at 10 µM
[6] = target: Protein kinase C gamma type (Homo sapiens) (UniProt P05129); conditions: at 1 µM
[7] = target: Protein kinase C gamma type (Homo sapiens) (UniProt P05129); conditions: at 10 µM
[8] = target: Protein kinase C beta type (Homo sapiens) (UniProt P05771); conditions: at 10 µM; remark: listed apart in the source
[9] = target: Protein kinase C delta type (Homo sapiens) (UniProt Q05655); conditions: at 1 µM
[10] = target: Protein kinase C delta type (Homo sapiens) (UniProt Q05655); conditions: at 10 µM

Chain of Protein kinase C beta type (Homo sapiens) (P05771 2-671 limits assumed): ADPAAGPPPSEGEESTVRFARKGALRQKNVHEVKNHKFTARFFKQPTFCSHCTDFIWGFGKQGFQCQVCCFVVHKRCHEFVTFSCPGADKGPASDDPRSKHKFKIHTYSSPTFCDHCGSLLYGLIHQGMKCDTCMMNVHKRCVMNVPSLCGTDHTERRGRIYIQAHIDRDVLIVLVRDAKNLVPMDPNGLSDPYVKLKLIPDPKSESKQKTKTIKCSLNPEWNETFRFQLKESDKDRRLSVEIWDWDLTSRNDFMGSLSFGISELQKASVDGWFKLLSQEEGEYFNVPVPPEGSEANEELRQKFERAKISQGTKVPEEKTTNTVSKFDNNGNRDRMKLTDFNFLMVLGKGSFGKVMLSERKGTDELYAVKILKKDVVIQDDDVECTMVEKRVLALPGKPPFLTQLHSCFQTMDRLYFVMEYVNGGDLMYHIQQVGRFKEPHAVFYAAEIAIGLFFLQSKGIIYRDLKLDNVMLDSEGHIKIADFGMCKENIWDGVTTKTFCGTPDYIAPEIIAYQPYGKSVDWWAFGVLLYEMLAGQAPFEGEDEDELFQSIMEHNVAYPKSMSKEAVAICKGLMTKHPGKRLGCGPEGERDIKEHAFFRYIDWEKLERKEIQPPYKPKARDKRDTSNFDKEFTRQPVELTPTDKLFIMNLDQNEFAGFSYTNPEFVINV
Chain of Protein kinase C delta type (Homo sapiens) (Q05655 whole entry, looked up): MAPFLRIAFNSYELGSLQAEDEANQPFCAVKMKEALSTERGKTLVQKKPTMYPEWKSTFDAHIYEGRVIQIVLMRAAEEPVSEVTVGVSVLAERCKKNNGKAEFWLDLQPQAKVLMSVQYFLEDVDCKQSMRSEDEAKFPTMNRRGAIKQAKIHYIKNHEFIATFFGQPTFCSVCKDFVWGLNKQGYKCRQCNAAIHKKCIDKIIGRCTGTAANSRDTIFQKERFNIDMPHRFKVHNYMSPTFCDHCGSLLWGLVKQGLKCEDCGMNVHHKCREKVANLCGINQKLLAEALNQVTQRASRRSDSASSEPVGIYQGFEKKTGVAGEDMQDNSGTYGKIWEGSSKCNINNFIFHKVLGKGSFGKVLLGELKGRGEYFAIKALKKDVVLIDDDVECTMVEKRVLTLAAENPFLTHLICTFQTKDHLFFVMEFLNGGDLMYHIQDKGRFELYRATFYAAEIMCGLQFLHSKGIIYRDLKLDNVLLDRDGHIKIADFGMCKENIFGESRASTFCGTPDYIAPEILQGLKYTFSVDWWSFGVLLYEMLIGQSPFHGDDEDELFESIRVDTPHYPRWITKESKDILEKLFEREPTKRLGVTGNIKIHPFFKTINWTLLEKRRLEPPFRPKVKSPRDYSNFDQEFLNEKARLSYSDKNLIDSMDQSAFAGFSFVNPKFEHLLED

Structure (SMILES): O=C1Nc2ccccc2/C1=C1/Nc2ccccc2/C1=N\OCCC(O)CO (configuration not stated)
- residual activity [1]: 96%
- residual activity [2]: 65%
- residual activity [3]: 108%
- residual activity [4]: 97%
- residual activity [5]: 99%
- residual activity [6]: 81%
- residual activity [7]: 74%

Structure (SMILES): Oc1ccc(-c2nc(-c3ccc(F)cc3)c(-c3ccncc3)[nH]2)cc1
- residual activity [1]: 112%
- residual activity [2]: 92%
- residual activity [3]: 124%
- residual activity [8]: 85%
- residual activity [4]: 110%
- residual activity [5]: 81%
- residual activity [6]: 106%
- residual activity [7]: 103%
- residual activity [9]: 98%
- residual activity [10]: 90%

Structure (SMILES): CCN(CC)C(=O)c1ccc(Nc2nc(OCC3CCCCC3)c3nc[nH]c3n2)cc1
- residual activity [1]: 95%
- residual activity [2]: 58%
- residual activity [6]: 46%
- residual activity [7]: 13%
- residual activity [9]: 78%
- residual activity [10]: 26%

Structure (SMILES): CC(C)n1cnc2c(NCc3ccccc3)nc(NCCCO)nc21
- residual activity [1]: 99%
- residual activity [2]: 102%
- residual activity [3]: 106%
- residual activity [8]: 105%
- residual activity [4]: 105%
- residual activity [5]: 104%
- residual activity [6]: 92%
- residual activity [7]: 104%
- residual activity [9]: 94%
- residual activity [10]: 98%

Structure (SMILES): N#CCCc1ccc2c(c1)-c1[nH]c3ccc([N+](=O)[O-])cc3c1CC(=O)N2
- residual activity [9]: 68%
- residual activity [10]: 57%

Structure (SMILES): O=C1c2ccccc2-[n+]2ccc3c([nH]c4ccccc43)c21
- residual activity [1]: 106%
- residual activity [2]: 98%
- residual activity [3]: 102%
- residual activity [8]: 97%
- residual activity [4]: 93%
- residual activity [5]: 88%
- residual activity [6]: 97%
- residual activity [9]: 101%
- residual activity [10]: 104%

Structure (SMILES): O=Nc1c(-c2c(O)[nH]c3ccccc23)[nH]c2ccccc12
- residual activity [1]: 93%
- residual activity [2]: 86%
- residual activity [3]: 93%
- residual activity [8]: 94%
- residual activity [4]: 95%
- residual activity [5]: 102%
- residual activity [6]: 92%
- residual activity [7]: 73%
- residual activity [9]: 85%
- residual activity [10]: 80%

Structure (SMILES): Cc1cncc2cccc(S(=O)(=O)N3CCCN(C(=O)CN)C[C@H]3C)c12
- residual activity [1]: 99%
- residual activity [2]: 85%
- residual activity [3]: 82%
- residual activity [8]: 31%
- residual activity [4]: 95%
- residual activity [5]: 51%
- residual activity [9]: 7%
- residual activity [10]: 3%

Structure (SMILES): CC#CC(=O)Nc1cc2c(Nc3ccc(F)c(Cl)c3)ncnc2cn1
- residual activity [1]: 103%
- residual activity [2]: 96%
- residual activity [3]: 113%
- residual activity [8]: 103%
- residual activity [4]: 101%
- residual activity [5]: 101%
- residual activity [6]: 109%
- residual activity [7]: 105%
- residual activity [9]: 94%
- residual activity [10]: 102%

Structure (SMILES): O=C1NC(=O)c2c1c1c3ccccc3[nH]c1c1[nH]c3cc(Br)ccc3c21
- residual activity [1]: 102%
- residual activity [2]: 103%
- residual activity [3]: 108%
- residual activity [8]: 95%
- residual activity [4]: 104%
- residual activity [5]: 95%
- residual activity [6]: 99%
- residual activity [7]: 100%
- residual activity [9]: 97%
- residual activity [10]: 102%

Structure (SMILES): Nc1cccc(-c2cc3c(Oc4cccc(O)c4)ncnc3[nH]2)c1
- residual activity [2]: 97%
- residual activity [4]: 104%
- residual activity [5]: 95%
- residual activity [6]: 98%
- residual activity [7]: 101%
- residual activity [9]: 100%
- residual activity [10]: 95%

Structure (SMILES): N#CC(C#N)=C(N)/C(C#N)=C/c1ccc(O)cc1
- residual activity [3]: 120%
- residual activity [8]: 122%
- residual activity [4]: 96%
- residual activity [5]: 90%
- residual activity [7]: 79%

Structure (SMILES): COc1cc2ncnc(Nc3ccc(Oc4ccccc4)cc3)c2cc1OC
- residual activity [1]: 91%
- residual activity [2]: 96%
- residual activity [3]: 120%
- residual activity [8]: 126%
- residual activity [4]: 104%
- residual activity [5]: 104%
- residual activity [6]: 105%
- residual activity [7]: 97%
- residual activity [9]: 103%
- residual activity [10]: 107%

Structure (SMILES): Cn1cc(/C=C2\C(=O)Nc3ccc(S(N)(=O)=O)cc32)c2ccccc21
- residual activity [1]: 108%
- residual activity [2]: 104%
- residual activity [3]: 111%
- residual activity [8]: 109%
- residual activity [4]: 103%
- residual activity [5]: 108%
- residual activity [7]: 79%
- residual activity [9]: 101%
- residual activity [10]: 99%

Structure (SMILES): COc1cc2ncnc(Nc3ccc(NC(=O)c4ccccc4)cc3)c2cc1OC
- residual activity [2]: 107%
- residual activity [4]: 100%
- residual activity [5]: 94%
- residual activity [9]: 107%
- residual activity [10]: 102%

Structure (SMILES): N#Cc1cnc2cnc(NCc3cccnc3)cc2c1Nc1ccc(F)c(Cl)c1
- residual activity [1]: 98%
- residual activity [2]: 55%
- residual activity [3]: 18%
- residual activity [8]: 18%
- residual activity [9]: 61%
- residual activity [10]: 24%

Structure (SMILES): Cn1cnc2cc3c(Nc4cccc(Br)c4)ncnc3cc21
- residual activity [1]: 101%
- residual activity [2]: 98%
- residual activity [3]: 109%
- residual activity [8]: 85%
- residual activity [4]: 100%
- residual activity [5]: 95%
- residual activity [6]: 103%
- residual activity [7]: 99%
- residual activity [9]: 97%
- residual activity [10]: 100%

Structure (SMILES): Cc1nc2cc3nc(-c4cccs4)cnc3cc2n1C
- residual activity [1]: 111%
- residual activity [2]: 96%
- residual activity [3]: 107%
- residual activity [8]: 105%
- residual activity [4]: 99%
- residual activity [5]: 99%
- residual activity [6]: 110%
- residual activity [7]: 104%
- residual activity [9]: 98%
- residual activity [10]: 106%

Structure (SMILES): Cc1cc(Nc2nc(-c3ccccc3)nc3ccccc23)n[nH]1
- residual activity [2]: 63%
- residual activity [3]: 109%
- residual activity [4]: 106%
- residual activity [7]: 51%

Structure (SMILES): Cc1ccc(S(=O)(=O)/C=C/C#N)cc1
- residual activity [1]: 88%
- residual activity [2]: 93%
- residual activity [3]: 98%
- residual activity [8]: 102%
- residual activity [4]: 104%
- residual activity [6]: 99%
- residual activity [7]: 87%
- residual activity [9]: 101%
- residual activity [10]: 105%

Structure (SMILES): COc1ccc(C(=O)Nc2sc3c(c2C(N)=O)CCCC3)cc1OC
- residual activity [1]: 106%
- residual activity [2]: 100%
- residual activity [3]: 109%
- residual activity [8]: 94%
- residual activity [4]: 111%
- residual activity [5]: 101%
- residual activity [6]: 117%
- residual activity [7]: 104%
- residual activity [9]: 101%
- residual activity [10]: 104%

Structure (SMILES): Cc1cccc(-c2[nH]c(C(C)(C)C)nc2-c2ccc3c(c2)OCO3)n1
- residual activity [9]: 98%
- residual activity [10]: 101%

Structure (SMILES): CN(C)CCCn1cc(C2=C(c3c[nH]c4ccccc34)C(=O)NC2=O)c2ccccc21
- residual activity [4]: 9%
- residual activity [5]: 2%
- residual activity [9]: 2%
- residual activity [10]: -1%

Structure (SMILES): NC(=O)c1ccc2[nH]c(-c3ccc(Oc4ccc(Cl)cc4)cc3)nc2c1
- residual activity [1]: 99%
- residual activity [2]: 90%
- residual activity [3]: 111%
- residual activity [8]: 93%
- residual activity [4]: 95%
- residual activity [5]: 100%
- residual activity [6]: 90%
- residual activity [7]: 108%
- residual activity [9]: 104%
- residual activity [10]: 107%

Structure (SMILES): Oc1n[nH]c2nnc(-c3c(-c4ccccc4)nn4ccccc34)cc12
- residual activity [1]: 102%
- residual activity [2]: 92%
- residual activity [3]: 94%
- residual activity [8]: 98%
- residual activity [4]: 103%
- residual activity [5]: 97%
- residual activity [6]: 96%
- residual activity [7]: 103%
- residual activity [9]: 99%
- residual activity [10]: 95%

Structure (SMILES): O=C1Nc2ccc(Br)cc2/C1=C\c1cc2c([nH]1)CCCC2
- residual activity [1]: 104%
- residual activity [2]: 105%
- residual activity [6]: 109%
- residual activity [7]: 111%
- residual activity [9]: 100%
- residual activity [10]: 107%

Structure (SMILES): COc1ccc(OC)c2c(=S)c3ccccc3[nH]c12
- residual activity [1]: 102%
- residual activity [2]: 101%
- residual activity [3]: 89%
- residual activity [8]: 115%
- residual activity [4]: 106%
- residual activity [5]: 97%
- residual activity [6]: 96%
- residual activity [7]: 91%
- residual activity [9]: 103%
- residual activity [10]: 98%

Structure (SMILES): Cc1nc(-c2ccccc2)c(-c2ccncc2)o1
- residual activity [1]: 113%
- residual activity [2]: 101%
- residual activity [3]: 109%
- residual activity [8]: 95%
- residual activity [4]: 106%
- residual activity [5]: 101%
- residual activity [6]: 108%
- residual activity [9]: 101%
- residual activity [10]: 90%

Structure (SMILES): c1ccc(-c2n[nH]cc2-c2ccnc3ccccc23)nc1
- residual activity [4]: 101%
- residual activity [5]: 94%
- residual activity [9]: 94%
- residual activity [10]: 92%
